Reference: ChEMBL document CHEMBL4513216, “Probing the Open Global Health Chemical Diversity Library for Multistage-Active Starting Points for Next-Generation Antimalarials” (ACS Infect Dis, 2020)
Out of some 69,000 compounds screened, about 8,600 (12%) showed an effect of 50% or more. Only a selection was taken, and strong results are over-represented in it overall.

The molecules below were run on Plasmodium berghei (assay: Screen against P. berghei liver stage (PbLuc), transformed with Luciferase, at 10uM). Conditions: tested at 10 uM.
Assay type: functional, HepG2

Compound	INHIBITION
CCn1ccnc1CN1CCN(Cc2ccc(C)o2)[C@@H]2CS(=O)(=O)C[C@@H]21	16.7%
Cc1cn(Cc2ccc(F)c(F)c2)nc1N	70.8%
COc1ccccc1C(=O)N1CCCC1c1ncc2c(n1)CCNC2 (configuration not stated)	26.3%
COc1ccc(Cl)c(-c2noc3ncn(CCC(=O)O)c(=O)c23)c1	25.9%
CC(C)CCN(C(=O)Nc1cccc(C(=O)N(C)C)c1)C1CC1	84.1%
CCN1CC(C(=O)N2CCc3cc(C(=O)N(C)C)n(C)c3C2)CCC1=O (configuration not stated)	51.7%
NCCO[C@H]1C[C@@H](O)C12CCN(Cc1c(F)cccc1F)CC2	52.2%
CN(CC1(CO)CCCC1)[C@@H]1c2ccccc2C2(CCNCC2)[C@H]1O	2.18%
O=C(NCc1ccco1)[C@H]1CC[C@@H]2[C@@H](CCN2C2CCC2)O1	27.6%
OC1(c2ccccc2F)CCN(Cc2ccccc2N2CCCC2)CC1	46.2%
Cc1ccc(CN2C[C@@H]3CCCO[C@@H]3[C@H](NC(=O)CC3CC3)C2)s1	49.3%
CCn1ccc(NC(=O)CCc2c(C)nn(C)c2C)n1	38.7%
COCCc1ncc(CNC2(c3ccc(Cl)cc3Cl)CC2)cn1	34%
O=C(NC1CCN(c2cccc(OC(F)(F)F)c2)C1=O)C1CC1 (configuration not stated)	61.1%
C[C@H](NC(=O)C1CC1)c1nc2cc(-c3ccc(F)cc3)ncn2n1	49.6%
Cc1nc(C2CCCN2C(=O)Cn2cncn2)no1 (configuration not stated)	-14%
O=C1[C@H]2CN(c3ncccn3)C[C@H]2CN1CC1CC1	64.2%
CCc1cccc(N2CCC(NC(=O)C3CCOCC3)CC2)c1	21.5%
CC(C)c1nn(C)c(N2CCOCC2)c1CNC(C)c1ccco1 (configuration not stated)	4.52%
Cc1cc(C(=O)O)c2c(Br)cccc2n1	8.7%
CCCN1CCC(c2nc3ccc(NCc4ccccc4)cn3n2)CC1	61.1%
CCc1ncc2c(n1)CN(CC(=O)Nc1nncs1)CC2	33.8%
CCOC(=O)N1CCN(c2nc(N3CCCC3)c3ccccc3n2)CC1	3.68%
c1coc(CN2C[C@@H]3CCCO[C@@H]3[C@H](N3CCCC3)C2)c1	24.5%

Compound	INHIBITION
CCN(CC)[C@@H]1CN(C(=O)c2ccnnc2)[C@@H]2CCCO[C@H]12	-62.8%
CC(O)c1cccc(Nc2nc(NCCO)c3ccccc3n2)c1 (configuration not stated)	44.9%
CCCS(=O)(=O)N1CCC(NCc2c(C)nn(C)c2OC)CC1	-10.9%
COCC1CN(C(=O)c2ccco2)Cc2cn(C)nc21 (configuration not stated)	-30.6%
Cc1nc(C)n(CC2CCCCN2CCOc2ccc(C#N)cc2)n1 (configuration not stated)	42%
CCCS(=O)(=O)N1CCOC2(CCCN(c3ccccn3)C2)C1 (configuration not stated)	11.4%
O=C(Nc1cccnc1N1CCCC1)C1CCS(=O)(=O)C1 (configuration not stated)	-7.35%
COCCN1CCOCC2(CCN(c3cnccn3)CC2)C1	29.4%
CN(Cc1cccs1)C(=O)CN1CCCC1Cn1cncn1 (configuration not stated)	23.5%
CCc1ccsc1C(=O)N1CCS(=O)(=O)CC1	53.7%
Cc1nc(N)nc(C)c1Cc1nc(C2CC2)n[nH]1	32.3%
N#Cc1ccccc1CN1C[C@H]2CC[C@@H](C1)N(CC1CCC1)C2=O	42.6%
Cc1n[nH]c(C)c1CCC(=O)N(C)Cc1cn[nH]c1-c1ccc(F)cc1	11.8%
Cc1nc(NCc2scnc2-c2ccccc2)cc(C2CCNCC2)n1	24.3%
Cc1nc(NC(=O)CN2C(=O)c3ccccc3NC2C(C)C)sc1C (configuration not stated)	32.2%
OC1CCN(c2cncc(CCC3CCCN3)n2)CC1 (configuration not stated)	9.575%
CC(Cn1cccn1)NCC(=O)NC1CCOCC1 (configuration not stated)	5.2%
O=C([C@@H]1CCCO1)N1CCN(Cc2ccncc2)c2ncccc2C1	40.3%
CC(=O)c1cccc(-c2nc3c([nH]2)CCNC3)c1F	37.8%
CC(C)Nc1nc2c(cc1C(=O)NCC1CC1)CCNCC2	32.7%
CN(C)C(=O)c1nc(-c2ccc(S(C)(=O)=O)cc2)c2cnccn12	16.8%
COc1cc(CNC2CCc3nc(C)nn3C2)cc2c1OCO2 (configuration not stated)	-43.6%
COCCN(C)c1cnn(C)c(=O)c1Br	17.5%
C=Cc1ccc(C(=O)N2CCCC(Nc3ccccc3)C2)cc1 (configuration not stated)	50.3%

Compound	INHIBITION
CCc1nc(C2CCCN2CCCS(=O)(=O)c2ccccc2)no1 (configuration not stated)	51.2%
Cc1csc(CN(C)C(=O)c2cccc(CCC(C)(C)O)c2)n1	34.9%
Cc1noc(C)c1CCC(=O)N1CCOCC1CC(=O)N1CCCC1 (configuration not stated)	-14.1%
CCn1cc(S(=O)(=O)NCC(c2ccccc2)N2CCOCC2)c(C)n1 (configuration not stated)	8.335%
O=C(Nc1cccc(C(=O)OCC2CCCN2)c1)c1ccoc1 (configuration not stated)	-97.2%
CCC(=O)NC1CCN(c2cccc(OC(F)(F)F)c2)C1=O (configuration not stated)	40.6%
Cc1cc(CN2CCC(N(C)Cc3nnc(C4CC4)n3C)C2)on1 (configuration not stated)	19.2%
Cc1ccc(CN2CC[C@H]3C[C@H](C(=O)N(C)C)O[C@H]3C2)cc1	25.5%
CC(Cn1cccn1)n1cnc2cccc(Cl)c2c1=O (configuration not stated)	36.6%
COC(C)Cc1nc(-c2cnn3c(C)cc(C)nc23)no1 (configuration not stated)	31.2%
Cc1nccc(N[C@H]2CN(C(=O)CN3CCCC3=O)C[C@@H]2C(C)C)n1	62.9%
c1cnc(N2CCO[C@H]3CN(Cc4ccsc4)C[C@H]32)nc1	42.7%
CN(Cc1ccccc1)C(=O)CN1CCCC(Cn2cncn2)C1 (configuration not stated)	-25.9%
CCc1ccc(-n2nnc(C(=O)O)c2-c2ccncc2)cc1	6%
Cc1ccc(-c2nc(CC(=O)N3CCN(c4cnccn4)CC3)cs2)o1	-11.4%
CC(C)n1cc(CN2CCCN(C(=O)C3CCOC3)CC2)cn1 (configuration not stated)	-29.1%
COC(=O)Cn1c(C)cc(=O)c2cc(F)ccc21	71.3%
Cn1nc(C(=O)NC2CCCC2)cc1NC(=O)C1CC1	-22.8%
OCc1c(Cl)ncn1-c1ccccc1	46.4%
CC1CCC(O)(CSc2nnnn2C2CC2)CC1 (configuration not stated)	-44.2%
O=C(Cc1ccc2c(c1)OCCO2)N1CCN(c2cnccn2)CC1	-5.25%
N#Cc1ccc(NCc2cccnc2N2CCC(C(N)=O)CC2)cn1	57.3%
CNC(=O)c1cc2c(nc1NCC(C)C)CCN(S(=O)(=O)C1CC1)CC2	-6.75%
Cc1cc(-c2cnc(NC3CCCCC3)nc2-c2ccco2)on1	60.5%
